# The list is not random: actives were taken first. Their share in the collection is about 2.3%.
# SIRT5 block – inhibitors of human sirtuin-5 desuccinylase | Purified SirT5, succinyl-peptide AMC, trypsin-coupled fluorescence | 330,000 tested, 1.1% active | Q9NXA8 | inhibition, % at 15 µM; in the data active = inhibition above about 15%
# Rtt109 HAT inh – C. albicans Rtt109 histone acetyltransferase inhibition; inhibition, % at 34.9 µM; 330,000 tested, 0.16% active; purified Rtt109/Vps75, ThioGlo CoA-SH fluorescence, 4 h;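 active = inhibition of at least 50% in every replicate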
# ERp5 block – inhibitors of human ERp5; ERp5 insulin aggregation, absorbance 650 nm, 90 min; 350,000 tested, 0.05% active; AID 651711; inhibition, % at 9.99 µM; Q15084;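 active = mean replicate inhibition above about 25%, with every replicate also reaching it, limit read from the data, passing the limit was not always enough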
# DENV2 CPE – inhibitors of DENV2 cytopathic effect. CPE inhibition, % at 9.99 µM. AID 651640. 350,000 tested, 1.7% active. DENV2-infected cells, cytopathic effect rescue, plate reader; in the data active = CPE inhibition above about 20%, passing the limit was not always enough; tested in BHK-21 cells
# PDI turbidity – blocks human protein disulfide isomerase activity; inhibition, % at 10 µM; P07237; PDI insulin aggregation turbidity, A650, 90 min; AID 588391; 350,000 tested, 0.052% active;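 active = mean inhibition across replicates of 30% or more, whatever share of single replicates reach that level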
# Target sequence (P07237 whole entry, looked up): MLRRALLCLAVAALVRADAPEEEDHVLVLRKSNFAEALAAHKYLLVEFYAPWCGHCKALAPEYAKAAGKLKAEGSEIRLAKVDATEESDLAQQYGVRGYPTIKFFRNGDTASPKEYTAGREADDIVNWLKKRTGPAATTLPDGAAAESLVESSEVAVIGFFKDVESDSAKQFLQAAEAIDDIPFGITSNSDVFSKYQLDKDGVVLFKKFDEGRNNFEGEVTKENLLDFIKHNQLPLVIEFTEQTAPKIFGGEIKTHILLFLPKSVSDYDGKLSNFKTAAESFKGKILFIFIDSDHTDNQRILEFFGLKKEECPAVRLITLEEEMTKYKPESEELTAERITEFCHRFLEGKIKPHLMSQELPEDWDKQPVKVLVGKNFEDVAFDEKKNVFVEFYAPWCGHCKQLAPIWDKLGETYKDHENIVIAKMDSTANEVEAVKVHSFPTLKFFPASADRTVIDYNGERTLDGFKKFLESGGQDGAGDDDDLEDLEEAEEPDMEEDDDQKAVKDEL
# Numbers stand for hits; n = inactive; u = inconclusive; x = not tested or not shown; ! = not confirmed by another sample.
SMILES,SIRT5 block,Rtt109 HAT inh,ERp5 block,DENV2 CPE,PDI turbidity
N#C[C@@H]1[C@@H](c2ccccc2)[C@H](CO)N1C(=O)Nc1cccc(F)c1,n,x,n,n,x
CCOC(=O)C1(C)CCN1C(=O)c1cccc(OC)c1 (stereo not given),x,x,n,42.3,n
C[C@H]1CN([C@@H](C)CO)C(=O)c2cc(NC(=O)Nc3cccc4ccccc34)ccc2O[C@@H]1CN(C)S(=O)(=O)c1cn(C)cn1,n,x,n,n,x
Cc1ccccc1-c1ccnc2[nH]n(-c3ccccc3)c(=O)c12,24,n,n,n,n
CN(C[C@H]1N[C@@H](CO)[C@H]1c1ccc(-c2cccc(F)c2)cc1)C(=O)CC1CC1,n,x,n,20.2,x
COc1ccc2c3c(n(C)c2c1)[C@H](CO)N(C(=O)c1cccc(F)c1)CC31CN(C(=O)c2cccc(F)c2)C1,n,x,n,46,x
C/C=C/[C@@H](CC(=O)N1Cc2ccccc2C[C@H]1CO)[Si](C)(C)c1ccc(OC)cc1,n,x,n,39,x
COC(=O)c1cc(C)nc2c1C(=O)C(=O)C=C2N1CCOCC1,n,n,63,n,n
COC(=O)c1ccc(NC(=S)NCCCn2ccnc2)cc1,20,n,n,n,n
Cc1cccc(NC(=O)Cn2c(=O)n(CC3CCCO3)c(=O)c3ccccc32)c1 (stereo not given),n,n,n,n,n
Cc1ccc(S(=O)(=O)c2cc(Nc3ccccc3)ccc2O)cc1,x,n,n,u,n
COc1ccc([C@H]2N[C@]3(CCCN(Cc4cccn4C)C3=O)[C@H]3C(=O)N(C)C(=O)[C@@H]23)cc1,34.2,x,n,u,n
C[C@@H]1CCCCO[C@H](CN(C)C(=O)C2CCCCC2)[C@H](C)CN([C@@H](C)CO)C(=O)c2cc(NS(=O)(=O)c3ccc(F)cc3)ccc2O1,15.6,x,n,n,x
CCc1cc(=O)oc2cc(C)cc(OCC(=O)NC(Cc3c[nH]c4ccc(O)cc34)C(=O)O)c12 (stereo not given),x,n,n,n,x
Cc1nc2ccccc2n1C(c1cccnc1)c1nc2ccccc2[nH]1 (stereo not given),x,x,n,38,x
O=C(COC(=O)/C=C/c1ccc(S(=O)(=O)N2CCOCC2)cc1)NCc1ccccc1,n,n,n,n,n
Cc1ccc(-c2cnc3c(c2)C(=O)N([C@@H](C)CO)C[C@H](C)[C@H](CN(C)C(=O)Cc2ccccc2)O3)cc1,n,x,n,n,x
Cc1ccc(S(=O)(=O)N(C)C[C@H]2OCCCC[C@H](C)Oc3ccc(NS(=O)(=O)c4ccccc4)cc3C(=O)N([C@@H](C)CO)C[C@@H]2C)cc1,19,x,n,n,x
COc1cccc(CNC(=O)C[C@H]2CC[C@H]3[C@H](COc4ccc(NS(=O)(=O)c5ccccc5F)cc4C(=O)N3C)O2)c1,20,x,n,n,x
C[C@H](CO)N1C[C@H](C)[C@H](CN(C)S(=O)(=O)c2ccc(F)cc2)Oc2cc(C#Cc3ccncc3)ccc2S1(=O)=O,n,x,n,n,x
NCc1csc(NC(=O)Nc2cccc(Cl)c2)n1,x,x,n,25,n
O=C(COc1ncnc2sccc12)NC1CCS(=O)(=O)C1 (stereo not given),n,n,n,28,n
C[C@H]1CN([C@@H](C)CO)S(=O)(=O)c2ccc(/C=C/c3ccccc3)cc2O[C@H]1CN(C)C(=O)c1ccc2c(c1)OCO2,22,x,n,n,x
CCOc1ccc(NC(=O)CSc2ccc3nnc(-c4ccccn4)n3n2)cc1,18,n,n,n,n
COC(=O)[C@]12CCCCC=C1N(Cc1ccc(Cl)cc1Cl)C(=O)[C@H](CC(=O)NCC13CC4CC(CC(C4)C1)C3)C2,n,x,n,n,x
SMILES,SIRT5 block,Rtt109 HAT inh,ERp5 block,DENV2 CPE,PDI turbidity
CC1(C)CC2CC(C)(CN2C(=O)c2cc(-c3ccccc3O)on2)C1 (stereo not given),16,n,n,n,x
CCC(=O)N(C)C[C@H]1Oc2cc(C#Cc3ccccn3)ccc2S(=O)(=O)N([C@H](C)CO)C[C@H]1C,n,x,n,n,x
Cc1ccc(S(N)(=O)=O)cc1,x,n,n,52,x
CCCc1nc(SCC(=O)Nc2ccc(N3CCOCC3)cc2)c2ccccc2n1,x,n,x,x,n
Cc1ccc(S(=O)(=O)Nc2ccc(N(C)C)cc2)cc1,112.0,n,n,n,n
COc1ccccc1-n1c(-c2ccccc2)c[n+]2c1CCc1ccccc1-2,112!,n,n,n,n
C[C@H](CO)N1C[C@H](C)[C@@H](CN(C)Cc2ccc(Oc3ccccc3)cc2)Oc2c(NC(=O)Nc3ccc(C(F)(F)F)cc3)cccc2C1=O,n,x,n,24,x
O=C(C[C@H]1CC[C@H]2[C@@H](COC[C@@H](O)CN2S(=O)(=O)c2ccc(Cl)cc2)O1)NCc1ccc(Cl)c(Cl)c1,n,x,n,n,x
CO[C@H]1CN(C)C(=O)c2ccc(NC(=O)Nc3ccc(C(F)(F)F)cc3)cc2OC[C@@H](C)NC[C@@H]1C,n,x,n,n,x
COc1cc2c(cc1OC)C1Cc3ccc(OC)c(OC)c3CN1CC2 (stereo not given),x,n,x,x,n
CCNC(=O)c1cc2c(c(-c3cccc(-c4cncnc4)c3)n1)[C@@H](CCO)N(C(C)=O)C2,n,x,n,40!,x
CC(C)CC#Cc1ccc2c(c1)O[C@H](CN(C)CC1CCOCC1)[C@H](C)CN([C@H](C)CO)S2(=O)=O,n,x,n,n,x
C[C@@H]1CN([C@H](C)CO)C(=O)c2cc(NC(=O)Nc3ccc(C(F)(F)F)cc3)ccc2O[C@H]1CN(C)C(=O)NC1CCCCC1,n,x,n,126,x
C[C@H](CO)N1C[C@H](C)[C@@H](CN(C)C(=O)Cc2ccccc2)OCCCC[C@H](C)Oc2ccc(NS(=O)(=O)c3ccc(Cl)cc3)cc2C1=O,n,x,n,n,x
CO[C@@H]1CN(C)C(=O)c2cc(NC(C)=O)ccc2OC[C@@H](C)N(Cc2nccs2)C[C@@H]1C,n,x,n,n,x
CCCNC(=O)C[C@H]1CC[C@@H]2[C@@H](COc3ccc(NC(=O)c4ccccc4)cc3C(=O)N2C)O1,n,x,64,n,x
C[C@H](CO)N1C[C@H](C)[C@@H](CN(C)C(=O)NC2CCCCC2)Oc2c(NC(=O)C3CC3)cccc2C1=O,n,n,n,n,n
Nc1ccc2oc(-c3ccccc3Cl)cc(=O)c2c1O,x,n,n,105,n
CC1=C(C#N)c2nc(N)c(C#N)c(C)c2/C1=C\c1ccc(-c2ccccc2C(=O)O)o1,25,n,n,n,n
C[C@H](CO)N1C[C@H](C)[C@H](CN(C)C(=O)[C@H](C)c2ccccc2)OCc2ccccc2-c2c(n(C)c3ccccc23)C1=O,n,x,n,n,x
O=C(Nc1ccccc1N1CCOCC1)C1=NN(c2ccccc2)C(=O)CC1,n,n,n,69,n
C[C@@H]1CN([C@@H](C)CO)S(=O)(=O)c2ccc(Br)cc2O[C@@H]1CN(C)Cc1ccncc1,n,x,n,n,x
Cc1noc(C)c1NC(=O)Nc1ccc2c(c1)C(=O)N([C@H](C)CO)C[C@@H](C)[C@H](CN(C)S(=O)(=O)c1ccc(Cl)cc1)OCCCC[C@@H](C)O2,n,x,n,n,x

# Screening data (PubChem BioAssay)
